Drawing on PubChem BioAssay (EPA / NIEHS), this text covers outcome and AC50 for seven molecules.

Assay [1] concerns the target Estrogen-related receptor gamma (Homo sapiens) (UniProt P62508). The assay is described as follows: ATG_ERRg_TRANS: Attagene TRANS-FACTORIAL HepG2 Assay for human Estrogen-Related Receptor gamma (ERRg) (AID 2282977; active means hit-call score of the fitted dose curve at least 0.9, where 1 is the maximum;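 further: hits increase reporter signal over DMSO so potencies reflect activators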). Particulars: HepG2 Attagene TRANS reporter, ERRg transactivation. An outline of the steps:
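Exogenous NR-Gal4 chimera activity was assessed in HepG2 cells bearing transfected GAL4-UAS reporters. After 24 h dosing, total RNA underwent RT-PCR, fluorescent primer extension and HpaI digestion before capillary electrophoresis, with gain of signal scored against DMSO.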

Assay [2] deals with Oxysterols receptor LXR-alpha (Homo sapiens) (UniProt Q13133). The assay is described as follows: ATG_LXRa_TRANS: Attagene TRANS-FACTORIAL HepG2 Assay for human Liver X Receptor alpha (LXRa) (AID 2282980; active means hit-call score of the fitted dose curve at least 0.9, where 1 is the maximum). Conditions: HepG2 Attagene TRANS reporter, LXRa transactivation. An outline of the steps:
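Transient HepG2 transfectants, 24 h dosing, RT-PCR/CE mRNA reporter quantitation; gain-of-signal vs DMSO.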

Assay [3] concerns the target Oxysterols receptor LXR-beta (Homo sapiens) (UniProt P55055). The assay is described as follows: ATG_LXRb_TRANS: Attagene TRANS-FACTORIAL HepG2 Assay for human Liver X Receptor beta (LXRb) (AID 2282981; active means hit-call score of the fitted dose curve at least 0.9, where 1 is the maximum). Conditions: HepG2 Attagene TRANS GAL4-LXRb reporter, mRNA. Summed up:
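After 24 h of chemical treatment, transfected HepG2 cells yield total RNA; reporter cDNA is PCR-amplified, FAM-labelled, HpaI-cut and run on capillary electrophoresis. Signal reflects chimeric LXRb-Gal4 activity on GAL4-UAS reporters.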

Assay [4] has as its target Nuclear receptor subfamily 4 group A member 2 (Homo sapiens) (UniProt P43354). The assay is described as follows: ATG_NURR1_TRANS: Attagene TRANS-FACTORIAL HepG2 Assay for human Nuclear Receptor Related Protein 1 (NURR1) (AID 2282985; active means hit-call score of the fitted dose curve at least 0.9, where 1 is the maximum). Particulars: HepG2 Attagene TRANS reporter, mRNA readout. An outline of the steps: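 Measures transcriptional activation by an exogenous NR-Gal4 chimera in transfected HepG2 liver cells. After 24 h, reporter RNA is reverse-transcribed, amplified and resolved by capillary electrophoresis; DMSO defines baseline.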

Assay [5] deals with Transcriptional activator Myb (Homo sapiens) (UniProt P10242). The assay is described as follows: ATG_Myb_CIS: Attagene CIS-FACTORIAL HepG2 Assay for human Myeloblastosis (Myb) Proto-Oncogene Transcription Factor (AID 2282986). Conditions: HepG2 Attagene CIS-FACTORIAL Myb reporter transcription; actives raise or lower the signal. Summed up: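 Endogenous transcription factor activity at a Myb-responsive cis element is reported in human liver HepG2 cells after 24 h chemical treatment. Reporter mRNA is detected by RT-PCR and capillary electrophoresis fluorescence, with DMSO as baseline.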

The target of assay [6] is Nuclear respiratory factor 1 (Homo sapiens) (UniProt Q16656). The assay is described as follows: ATG_NRF1_CIS: Attagene CIS-FACTORIAL HepG2 Assay for human Nuclear Respiratory Factor 1 (NRF1) Orphan Gene (AID 2282987). Particulars: HepG2 NRF1 cis-element reporter, Attagene multiplex; actives raise or lower the signal. An outline of the steps:
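Human hepatoma HepG2 cells carrying transfected promoter-regulated reporter units were incubated with test chemicals for 24 h. Reporter transcripts were measured by RT-PCR plus capillary electrophoresis, and endpoints derived by bidirectional fitting with DMSO as baseline.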

Assay [7] in a line: ATG_NFI_CIS: Attagene CIS-FACTORIAL HepG2 Assay for human Nuclear Factor I (NFI) (AID 2282989). Conditions: HepG2 cis-regulatory reporter, NFI response element transcription; actives raise or lower the signal. An outline of the steps: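 Reporter transcripts were measured by RT-PCR with fluorescent primer extension and capillary electrophoresis 24 h post-treatment. HepG2 cells carried transiently transfected cis-regulated reporter constructs reporting endogenous factor activity; gain or loss fitted against DMSO baseline.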

Assay [8] addresses Myc proto-oncogene protein (Homo sapiens) (UniProt P01106). The assay is described as follows: ATG_Myc_CIS: Attagene CIS-FACTORIAL HepG2 Assay for human Myelocytomatosis (Myc) Proto-Oncogene Transcription Factor (AID 2282990). Particulars: HepG2, Attagene cis-reporter transcription factor activity; actives raise or lower the signal. An outline of the steps:
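HepG2, transient MRTU transfection (cis promoters, endogenous TFs); 24 h dosing; TriZol RNA → oligo(dT) RT → PCR → 6-FAM primer extension → HpaI cut → CE. Bidirectional fit vs DMSO.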

The nature of assay [9]: ATG_NF_kB_CIS: Attagene CIS-FACTORIAL HepG2 Assay for human Nuclear Factor Kappa B (NF-kB) (AID 2282991). Particulars: HepG2 Attagene cis-factorial NF-kB reporter mRNA; actives raise or lower the signal. An outline of the steps: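 Multiplexed cis-reporter assay in transiently transfected HepG2. 24 h treatment; RNA isolated, RT-PCR, labelled fragments resolved by CE. DMSO baseline.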

Assay [10] can be described thus: ATG_NRF2_ARE_CIS: Attagene CIS-FACTORIAL HepG2 Assay for human Nuclear Factor Erythroid 2 Related Factor 2 (NFR2) response to Antioxidant Response Elements (ARE) (AID 2282992).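 On AC50: reporter mRNA level measured by RT-PCR and capillary electrophoresis fluorescence.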 Particulars: HepG2 Attagene ARE/NRF2 reporter, transcription factor activity; actives raise or lower the signal. Summed up: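 Readout: reporter mRNA quantified by RT-PCR plus FAM-labelled primer extension, HpaI digestion and capillary electrophoresis, 24 h after dosing transfected HepG2 cells. Gain or loss of signal is fitted bidirectionally against DMSO baseline.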

Assay [11] is described as follows: ATG_Oct_MLP_CIS: Attagene CIS-FACTORIAL HepG2 Assay for human Octamer-Binding Transcription Factor (Oct) (AID 2282993). Conditions: HepG2 Attagene cis-factorial Oct reporter, mRNA; actives raise or lower the signal. An outline of the steps: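 Readout is reporter transcript level from RT-PCR with fluorescent primer extension and capillary electrophoresis, fitted in both directions against DMSO. Transfected HepG2 reporter units report endogenous factor activity after 24 h dosing.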

For assay [12], the target named is Cellular tumor antigen p53 (Homo sapiens) (UniProt P04637). The assay is described as follows: ATG_p53_CIS: Attagene CIS-FACTORIAL HepG2 Assay for human p53 Transcription Factor (AID 2282994). Conditions: HepG2 p53 cis-element reporter, Attagene mRNA; actives raise or lower the signal. Summed up:
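Read-out: reporter mRNA by RT-PCR plus capillary electrophoresis with fluorescence detection. Human HepG2 liver cells carried transfected multi-reporter cis-element constructs, dosed 24 h. Gain or loss of signal fitted bidirectionally against DMSO control.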

Assay [13] is described as follows: BSK_3C_TissueFactor: BioMAP Diversity Plus: 3C Assay for Tissue Factor Biomarker Activity (AID 2282997). Conditions: BioMAP 3C HUVEC, tissue factor biomarker readout; actives raise or lower the signal. An outline of the steps: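 Cells used were primary human umbilical vein endothelial cells. They were dosed with chemical, and after 24 h Tissue Factor was quantified by ELISA. Curves were fitted bidirectionally with DMSO as baseline.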

Assay [14] is described as follows: BSK_3C_uPAR: BioMAP Diversity Plus: 3C Assay for Urokinase-type plasminogen activator receptor (uPAR) Biomarker Activity (AID 2282998). Conditions: BioMAP 3C HUVEC, uPAR biomarker ELISA; actives raise or lower the signal. Summed up: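 Cell-surface uPAR on HUVEC (3C system) read by ELISA at 24 h post-treatment, with DMSO as baseline and fitting in both directions. Parallel cultures stained with SRB to flag overt cytotoxicity.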

The nature of assay [15]: BSK_3C_VCAM1: BioMAP Diversity Plus: 3C Assay for Vascular cell adhesion molecule 1 (VCAM1) Biomarker Activity (AID 2282999). Particulars: BioMAP 3C HUVEC, VCAM1 ELISA, cytokine-stimulated; actives raise or lower the signal. Summed up:
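Activity fitted in both directions relative to DMSO, with ELISA measurement of the surface marker on primary HUVEC (3C) at 24 h post-treatment; parallel SRB staining (0.1% SRB, TCA-fixed, 560 nm) flagged overt cytotoxicity.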

Assay [16] addresses Glucocorticoid receptor (Homo sapiens) (UniProt P04150). The assay is described as follows: ATG_GR_TRANS: Attagene TRANS-FACTORIAL HepG2 Assay for human Glucocorticoid Receptor (GR) (AID 2282978; active means hit-call score of the fitted dose curve at least 0.9, where 1 is the maximum;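 further: activators score as hits since higher reporter transcript over DMSO is fitted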). Conditions: HepG2 Attagene TRANS GR reporter, mRNA transcription. An outline of the steps:
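Multiplexed TRANS reporter system, HepG2; 24 h exposure; RNA → oligo(dT) RT → reporter-specific PCR → 6-FAM primer extension → HpaI cut → CE fluorescence. Gain-of-signal vs DMSO.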

Assay [17] deals with Bile acid receptor (Homo sapiens) (UniProt Q96RI1). Nature of the assay: ATG_FXR_TRANS: Attagene TRANS-FACTORIAL HepG2 Assay for Farnesoid X Receptor (FXR) (AID 2282979; active means hit-call score of the fitted dose curve at least 0.9, where 1 is the maximum;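 further: hits raise reporter mRNA above DMSO so AC50 marks FXR activation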). Particulars: HepG2 Attagene TRANS FXR-GAL4 reporter transcription. An outline of the steps:
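Chimeric FXR-GAL4 activity in transiently transfected human HepG2 liver cells is scored as induction of reporter mRNA after 24 h of dosing. Detection uses RT-PCR with fluorescent labelling and capillary electrophoresis, with DMSO serving as baseline.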

Assay [18] can be described thus: ATG_M_06_TRANS: Attagene TRANS-FACTORIAL HepG2 Assay for M06 Transcription Factor (Internal Marker) (AID 2282983; active means hit-call score of the fitted dose curve at least 0.9, where 1 is the maximum). Conditions: HepG2 Attagene TRANS M06 internal marker reporter. Summed up:
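Human liver HepG2 cells bearing transiently transfected chimeric NR-GAL4 reporter units were treated with chemicals for 24 h. Total RNA was reverse-transcribed, reporter sequences amplified and labelled, then quantified by capillary electrophoresis. Activity was fitted upward relative to DMSO.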

A short description of assay [19]: ATG_M_32_TRANS: Attagene TRANS-FACTORIAL HepG2 Assay for M32 Transcription Factor (Internal Marker) (AID 2282984; active means hit-call score of the fitted dose curve at least 0.9, where 1 is the maximum;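 further: transcript level of a background control reporter unit measured by RT-PCR and capillary electrophoresis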). Particulars: HepG2 Attagene TRANS M32 internal marker reporter. An outline of the steps:
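Cell-based TRANS-format assay in HepG2: exogenous chimeric GAL4 reporter units transiently expressed, compounds applied 24 h. Reporter mRNA detected by RT-PCR plus capillary electrophoresis; this readout is an internal background marker.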

Records with an inconclusive call do not appear. Active and inactive are the calls of the source. How the source made its calls, unless noted: active means hit-call score of the fitted dose curve at least 0.9, where 1 is the maximum; inactive means score below 0.9.

Nuclear receptor subfamily 4 group A member 2 (Homo sapiens), sequence (P43354 whole entry, looked up, the tested form may be a part): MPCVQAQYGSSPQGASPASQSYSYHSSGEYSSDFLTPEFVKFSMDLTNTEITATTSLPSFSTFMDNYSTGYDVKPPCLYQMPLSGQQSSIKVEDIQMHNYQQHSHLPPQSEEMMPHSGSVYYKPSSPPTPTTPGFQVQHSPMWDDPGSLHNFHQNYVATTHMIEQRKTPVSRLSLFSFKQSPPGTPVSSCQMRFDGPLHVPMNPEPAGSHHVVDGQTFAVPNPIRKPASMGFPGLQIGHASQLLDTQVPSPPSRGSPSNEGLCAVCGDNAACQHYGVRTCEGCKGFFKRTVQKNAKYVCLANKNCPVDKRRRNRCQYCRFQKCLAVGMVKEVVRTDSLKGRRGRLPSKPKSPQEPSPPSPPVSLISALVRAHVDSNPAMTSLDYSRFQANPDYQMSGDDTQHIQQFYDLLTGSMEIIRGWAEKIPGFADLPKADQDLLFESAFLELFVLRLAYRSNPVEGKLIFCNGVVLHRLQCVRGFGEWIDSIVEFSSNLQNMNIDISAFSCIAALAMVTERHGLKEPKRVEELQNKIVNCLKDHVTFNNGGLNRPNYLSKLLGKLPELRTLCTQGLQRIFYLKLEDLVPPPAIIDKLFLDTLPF
Cellular tumor antigen p53 (Homo sapiens), sequence (P04637 whole entry, looked up): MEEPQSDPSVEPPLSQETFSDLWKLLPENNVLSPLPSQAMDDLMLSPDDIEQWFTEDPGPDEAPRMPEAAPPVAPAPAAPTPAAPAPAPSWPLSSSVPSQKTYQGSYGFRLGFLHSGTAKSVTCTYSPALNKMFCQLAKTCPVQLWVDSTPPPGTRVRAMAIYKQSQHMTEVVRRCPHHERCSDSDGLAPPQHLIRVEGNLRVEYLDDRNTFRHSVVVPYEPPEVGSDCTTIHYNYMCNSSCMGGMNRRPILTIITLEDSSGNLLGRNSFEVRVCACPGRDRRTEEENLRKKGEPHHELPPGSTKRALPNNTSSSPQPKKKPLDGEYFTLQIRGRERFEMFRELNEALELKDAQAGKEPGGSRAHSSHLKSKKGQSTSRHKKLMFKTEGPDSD
Glucocorticoid receptor (Homo sapiens), sequence (P04150 whole entry, looked up): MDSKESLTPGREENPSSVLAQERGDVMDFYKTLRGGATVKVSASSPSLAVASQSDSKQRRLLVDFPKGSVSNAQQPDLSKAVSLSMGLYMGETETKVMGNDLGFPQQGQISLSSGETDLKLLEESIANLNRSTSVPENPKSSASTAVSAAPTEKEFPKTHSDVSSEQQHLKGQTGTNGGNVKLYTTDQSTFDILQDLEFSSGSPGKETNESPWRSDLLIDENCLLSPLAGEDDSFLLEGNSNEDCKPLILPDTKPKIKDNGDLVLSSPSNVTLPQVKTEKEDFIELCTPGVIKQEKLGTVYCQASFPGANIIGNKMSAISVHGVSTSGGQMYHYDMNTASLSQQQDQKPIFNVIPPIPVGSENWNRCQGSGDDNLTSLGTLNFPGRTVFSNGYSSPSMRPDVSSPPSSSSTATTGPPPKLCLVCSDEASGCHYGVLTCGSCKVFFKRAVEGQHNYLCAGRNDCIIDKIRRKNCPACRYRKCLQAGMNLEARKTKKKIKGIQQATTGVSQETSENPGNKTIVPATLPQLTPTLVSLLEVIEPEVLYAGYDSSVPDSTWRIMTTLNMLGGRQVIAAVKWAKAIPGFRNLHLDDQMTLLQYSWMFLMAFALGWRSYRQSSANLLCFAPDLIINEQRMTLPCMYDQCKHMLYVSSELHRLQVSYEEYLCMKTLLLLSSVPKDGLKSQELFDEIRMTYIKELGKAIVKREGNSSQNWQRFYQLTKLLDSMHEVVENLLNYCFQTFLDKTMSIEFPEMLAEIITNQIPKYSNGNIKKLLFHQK
Oxysterols receptor LXR-alpha (Homo sapiens), sequence (Q13133 whole entry, looked up): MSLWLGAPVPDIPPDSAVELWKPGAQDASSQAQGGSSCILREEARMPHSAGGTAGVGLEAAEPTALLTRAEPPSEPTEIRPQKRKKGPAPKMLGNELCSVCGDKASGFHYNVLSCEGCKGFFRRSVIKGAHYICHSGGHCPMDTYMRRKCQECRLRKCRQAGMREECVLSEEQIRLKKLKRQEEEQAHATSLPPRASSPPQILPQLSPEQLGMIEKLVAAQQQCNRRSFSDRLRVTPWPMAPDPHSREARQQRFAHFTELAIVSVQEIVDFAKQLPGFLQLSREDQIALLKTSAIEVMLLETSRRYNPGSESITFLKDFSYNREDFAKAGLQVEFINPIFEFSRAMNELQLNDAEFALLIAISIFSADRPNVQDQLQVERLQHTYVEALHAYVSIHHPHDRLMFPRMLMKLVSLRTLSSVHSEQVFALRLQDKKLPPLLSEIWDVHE
Estrogen-related receptor gamma (Homo sapiens), sequence (P62508 whole entry, looked up, the tested form may be a part): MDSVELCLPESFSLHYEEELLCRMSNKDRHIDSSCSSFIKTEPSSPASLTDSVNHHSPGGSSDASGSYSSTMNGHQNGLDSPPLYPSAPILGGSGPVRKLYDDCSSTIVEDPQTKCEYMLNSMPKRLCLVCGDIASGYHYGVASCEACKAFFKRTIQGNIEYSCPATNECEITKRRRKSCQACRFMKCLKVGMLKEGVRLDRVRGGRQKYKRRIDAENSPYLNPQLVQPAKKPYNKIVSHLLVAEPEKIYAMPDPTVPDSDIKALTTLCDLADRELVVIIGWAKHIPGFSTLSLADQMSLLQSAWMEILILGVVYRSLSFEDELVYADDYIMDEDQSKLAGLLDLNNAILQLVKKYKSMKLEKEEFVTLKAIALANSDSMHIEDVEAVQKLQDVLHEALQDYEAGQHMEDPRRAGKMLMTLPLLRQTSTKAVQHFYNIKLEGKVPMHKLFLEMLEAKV
Myc proto-oncogene protein (Homo sapiens), sequence (P01106 whole entry, looked up): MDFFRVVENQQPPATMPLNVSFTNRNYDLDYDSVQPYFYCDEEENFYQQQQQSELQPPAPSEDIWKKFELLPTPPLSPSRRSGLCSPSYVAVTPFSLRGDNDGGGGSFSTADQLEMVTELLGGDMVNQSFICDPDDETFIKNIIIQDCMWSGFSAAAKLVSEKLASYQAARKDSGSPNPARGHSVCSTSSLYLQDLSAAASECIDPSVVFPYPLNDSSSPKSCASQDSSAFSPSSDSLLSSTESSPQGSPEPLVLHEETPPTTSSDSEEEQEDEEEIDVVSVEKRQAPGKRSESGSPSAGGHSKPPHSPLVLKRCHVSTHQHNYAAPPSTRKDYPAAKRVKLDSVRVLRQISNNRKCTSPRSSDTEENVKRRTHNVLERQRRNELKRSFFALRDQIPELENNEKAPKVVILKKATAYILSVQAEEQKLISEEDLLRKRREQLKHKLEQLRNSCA
Transcriptional activator Myb (Homo sapiens), sequence (P10242 whole entry, looked up): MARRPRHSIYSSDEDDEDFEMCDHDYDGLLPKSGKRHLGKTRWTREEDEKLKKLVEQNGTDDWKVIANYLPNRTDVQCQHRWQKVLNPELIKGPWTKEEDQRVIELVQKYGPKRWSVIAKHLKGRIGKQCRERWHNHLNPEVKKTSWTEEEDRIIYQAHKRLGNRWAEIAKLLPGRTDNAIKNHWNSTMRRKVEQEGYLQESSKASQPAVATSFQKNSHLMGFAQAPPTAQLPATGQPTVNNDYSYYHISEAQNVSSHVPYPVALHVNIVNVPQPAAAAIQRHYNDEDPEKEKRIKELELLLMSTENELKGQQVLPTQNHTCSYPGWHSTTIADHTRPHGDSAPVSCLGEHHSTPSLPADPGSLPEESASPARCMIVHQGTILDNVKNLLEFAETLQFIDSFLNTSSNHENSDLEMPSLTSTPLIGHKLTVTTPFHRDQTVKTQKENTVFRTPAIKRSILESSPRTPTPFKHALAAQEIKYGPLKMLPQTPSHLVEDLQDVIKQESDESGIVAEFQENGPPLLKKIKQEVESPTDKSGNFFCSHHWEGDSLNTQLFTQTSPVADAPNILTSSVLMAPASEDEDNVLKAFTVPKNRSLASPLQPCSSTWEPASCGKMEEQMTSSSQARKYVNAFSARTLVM
Oxysterols receptor LXR-beta (Homo sapiens), sequence (P55055 whole entry, looked up, the tested form may be a part): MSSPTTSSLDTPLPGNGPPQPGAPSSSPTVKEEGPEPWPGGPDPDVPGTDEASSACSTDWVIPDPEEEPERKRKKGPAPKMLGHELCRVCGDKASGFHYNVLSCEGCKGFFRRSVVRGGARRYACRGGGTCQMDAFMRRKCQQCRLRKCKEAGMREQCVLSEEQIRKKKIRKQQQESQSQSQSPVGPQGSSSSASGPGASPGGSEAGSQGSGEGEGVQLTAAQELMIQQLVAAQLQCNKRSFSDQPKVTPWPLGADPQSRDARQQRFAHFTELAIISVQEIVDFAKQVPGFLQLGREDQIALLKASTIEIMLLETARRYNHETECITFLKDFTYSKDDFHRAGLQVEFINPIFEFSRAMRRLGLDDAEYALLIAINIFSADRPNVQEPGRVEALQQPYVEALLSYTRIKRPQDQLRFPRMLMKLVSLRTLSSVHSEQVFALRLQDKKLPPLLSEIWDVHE
Nuclear respiratory factor 1 (Homo sapiens), sequence (Q16656 whole entry, looked up): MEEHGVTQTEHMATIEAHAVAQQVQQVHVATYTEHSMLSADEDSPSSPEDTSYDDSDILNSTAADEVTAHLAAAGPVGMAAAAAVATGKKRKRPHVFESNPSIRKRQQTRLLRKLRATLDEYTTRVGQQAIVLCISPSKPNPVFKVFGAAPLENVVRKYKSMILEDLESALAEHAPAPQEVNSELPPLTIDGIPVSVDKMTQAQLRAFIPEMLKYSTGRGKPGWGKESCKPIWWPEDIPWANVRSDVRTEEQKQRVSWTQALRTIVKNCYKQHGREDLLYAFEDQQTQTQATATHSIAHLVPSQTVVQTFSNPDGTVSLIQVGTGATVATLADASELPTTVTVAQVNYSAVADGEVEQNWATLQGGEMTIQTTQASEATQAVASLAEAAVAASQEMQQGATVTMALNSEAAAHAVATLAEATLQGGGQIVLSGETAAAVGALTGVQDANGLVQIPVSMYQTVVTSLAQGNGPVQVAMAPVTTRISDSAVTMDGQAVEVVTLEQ

Turning to `CCC(C)(C)C(=O)OC1=C(c2ccc(Cl)cc2Cl)C(=O)OC12CCCCC2`, the result in [1], in assay [2], in [3], in assay [4], in assay [5] and in assay [6] was inactive. The call in [7], in assay [9], in assay [11] and in assay [12] was inactive. Also, the AC50 in assay [8] was 4.04 µM (active); in assay [10], 1.27 µM (active); in [13], 13.4 µM (active); in assay [14], 33.9 µM (active); in [15], 24.7 µM (active).
In the case of `CNC(=O)/C=C(\C)OP(=O)(OC)OC`, the call in assay [16], in assay [17], in assay [3], in assay [18], in [19] and in [5] was inactive. Moreover, the outcome in assay [7], in assay [8], in [10], in [11], in assay [14] and in assay [15] was inactive.
Consider `CC(C)N(C(=O)COc1nnc(C(F)(F)F)s1)c1ccc(F)cc1`, for which the call in [1], in assay [2], in assay [3], in [4], in [5] and in assay [7] was inactive. The outcome in assay [8], in [12], in assay [14] and in assay [15] was inactive. In addition, the results for the concentration at half-maximal activity (AC50) in [9], in [10] and in [11] were 12.6 µM (active), 20.7 µM (active) and 17.2 µM (active), respectively.
On to `COc1cc(OC)nc(NC(=O)NS(=O)(=O)c2cc(NC=O)ccc2C(=O)N(C)C)n1`, for which the outcome in assay [17], in [3], in assay [4], in [5], in [7] and in assay [8] was inactive. Moreover, the molecule was classed as inactive in assay [9], in assay [10], in [11], in assay [12], in assay [13] and in [14]. The outcome in assay [15] was inactive.
`O=[N+]([O-])c1c(Cl)c(Cl)c(Cl)c(Cl)c1Cl`: the outcome in assay [16], in assay [2], in [3], in assay [19], in [4] and in assay [5] was inactive. Besides, the result in assay [7], in assay [8], in [11], in assay [12], in assay [13] and in assay [14] was inactive. The AC50 in assay [9] is 13.8 µM (active); in assay [10], 4.17 µM (active); in assay [15], 21.4 µM (active).
Turning to `O=C(NC(=O)c1c(F)cccc1F)Nc1ccc(OC(F)(F)C(F)OC(F)(F)F)c(Cl)c1` (stereo not given), the molecule was classed as inactive in assay [1], in assay [2], in [3], in [18], in assay [5] and in assay [7]. The molecule was called inactive in assay [8], in assay [9], in assay [14] and in assay [15]. Further, the AC50 in [10] is 13.8 µM (active); in [11], 19.9 µM (active).
Consider `C#CCN1C(=O)COc2cc(F)c(N3C(=O)C4=C(CCCC4)C3=O)cc21`, for which the outcome in [16], in assay [2], in assay [3], in assay [19], in assay [4] and in assay [5] was inactive. Further, the outcome in assay [6], in assay [7], in assay [8], in assay [9], in assay [11] and in assay [13] was inactive. In addition, the outcome in assay [14] and in assay [15] was inactive. Moreover, the AC50 in assay [10] is 40.4 µM (active).
